How the values were obtained:
[1] = test system: Human papillomavirus type 1a protein E7 (residues 44-93); experiment: small molecules binding HPV E7 44-93 – biochemical, small-molecule microarray, residues 44-93, 635 nm fluorescence, primary screen (AID 1108); details: fluorescence 635 nm, higher = more signal;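 further: E7 fragment applied at 1 µg/mL in TBST for 1 h at 4 C; score combines spot fluorescence with its signal to noise ratio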
[2] = hepatitis C replication reporter changes, two-sided – Huh7 cells, luciferase reporter, HCV replication inhibitor project, primary screen (AID 1109); details: Huh7 HCV replicon luciferase reporter, 48 h; higher = more signal;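 further: huh7 hepatoma cells harbouring a luciferase neomycin HCV replicon reporter; luciferase luminescence as measure of HCV replicon replication; test concentration not given here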
[3] = biological target: Left-right determination factor 2 (Homo sapiens) (UniProt O00292); experiment: small molecules binding LEFTY2 protein – biochemical, small-molecule microarray, 635 nm fluorescence scan, primary screen (AID 1110); details: higher = more signal
[4] = biological target: Calmodulin-1 (Homo sapiens) (UniProt P0DP23); experiment: small molecules binding calmodulin-1 with EGTA – biochemical, small-molecule microarray, Cy5-labelled CALM1, profiling panel (AID 1111); details: Cy5-CALM1 binding fluorescence, higher = more signal;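 further: labelled calmodulin applied in Tris saline Tween buffer holding calcium plus EGTA and DTT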
[5] = biological target: Calmodulin-1 (Homo sapiens) (UniProt P0DP23); experiment: small molecules binding Ca-loaded calmodulin-1 – biochemical, small-molecule microarray, Cy5-labelled CALM1, plus calcium, artefact control for SMM control-protein annotation, profiling panel (AID 1112); details: Cy5-CALM1 binding fluorescence, higher = more signal;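 further: score merges spot fluorescence with signal to noise from triplicate slides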
[6] = probe aWnt5a binding to arrayed compounds – biochemical, biotinylated probe, 635/667 nm fluorescence, primary screen (AID 1113); details: small-molecule microarray, higher = more signal;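 further: score merges 667 nm fluorescence intensity with signal-to-noise per printed feature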
[7] = probe aShh binding to arrayed compounds – biochemical, biotinylated probe, 635/667 nm fluorescence, primary screen (AID 1114); details: small-molecule microarray, higher = more signal;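 further: probe is biotin-labelled aShh protein from a stem cell growth factor screen; measures binding of labelled protein to compounds printed on the slide; score merges feature fluorescence at 667 nm with signal-to-noise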
[8] = probe aNog binding to arrayed compounds – biochemical, biotinylated probe, 635/667 nm fluorescence, primary screen (AID 1115); details: small-molecule microarray, higher = more signal;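 further: probe is biotinylated aNog protein used at 0.15 µg/mL for 1 h at 4 C; z-score combines 667 nm fluorescence of each spot with its signal to noise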
[9] = biological target: Torsin-1A-interacting protein 1 (Homo sapiens) (UniProt Q5JTV8); experiment: compound microarray binding of lysate hLAP1 – cell lysate, small-molecule microarray, COS7 lysate, 635/667 nm fluorescence, primary screen (AID 1116); details: 635 nm fluorescence, higher = more signal
[10] = biological target: Alpha-bungarotoxin (Bungarus multicinctus) (UniProt P60615); experiment: compounds binding labelled alpha-BTX control protein – biochemical, small-molecule microarray, Alexa647 label, 635/667 nm fluorescence, artefact control for SMM control protein annotation, profiling panel (AID 1117); details: alpha-BTX-A647 binding fluorescence, higher = more signal
Alpha-bungarotoxin (Bungarus multicinctus), sequence (P60615 whole entry, looked up): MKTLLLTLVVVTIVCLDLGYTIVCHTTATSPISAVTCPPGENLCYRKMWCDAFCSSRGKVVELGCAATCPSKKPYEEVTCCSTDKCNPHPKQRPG

Torsin-1A-interacting protein 1 (Homo sapiens), sequence (Q5JTV8 whole entry, looked up): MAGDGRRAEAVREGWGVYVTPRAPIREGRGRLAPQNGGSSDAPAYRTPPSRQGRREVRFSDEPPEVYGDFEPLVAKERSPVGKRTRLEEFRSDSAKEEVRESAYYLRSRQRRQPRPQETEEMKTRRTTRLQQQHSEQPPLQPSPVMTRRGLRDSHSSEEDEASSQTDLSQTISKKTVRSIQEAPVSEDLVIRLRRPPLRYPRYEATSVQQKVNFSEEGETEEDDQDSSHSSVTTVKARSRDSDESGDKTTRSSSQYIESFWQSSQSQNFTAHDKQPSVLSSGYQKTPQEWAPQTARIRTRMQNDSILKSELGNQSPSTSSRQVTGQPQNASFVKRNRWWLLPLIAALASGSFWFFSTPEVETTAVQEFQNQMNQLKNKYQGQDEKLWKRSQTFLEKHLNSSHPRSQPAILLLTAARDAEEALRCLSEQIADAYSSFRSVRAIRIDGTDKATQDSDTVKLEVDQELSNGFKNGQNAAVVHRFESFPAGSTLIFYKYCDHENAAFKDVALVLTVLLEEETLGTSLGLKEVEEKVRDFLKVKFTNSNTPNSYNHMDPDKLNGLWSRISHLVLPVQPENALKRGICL
Left-right determination factor 2 (Homo sapiens), sequence (O00292 whole entry, looked up): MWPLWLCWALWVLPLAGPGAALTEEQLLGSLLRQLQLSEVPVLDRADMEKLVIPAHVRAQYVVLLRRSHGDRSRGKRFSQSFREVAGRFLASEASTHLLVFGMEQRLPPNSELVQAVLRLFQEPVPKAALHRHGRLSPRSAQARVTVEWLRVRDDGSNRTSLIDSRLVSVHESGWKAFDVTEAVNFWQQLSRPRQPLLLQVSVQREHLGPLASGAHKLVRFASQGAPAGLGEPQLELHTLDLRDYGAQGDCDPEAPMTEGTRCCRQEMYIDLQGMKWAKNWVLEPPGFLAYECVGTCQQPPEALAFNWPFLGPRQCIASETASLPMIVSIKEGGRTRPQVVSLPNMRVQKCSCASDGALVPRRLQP

## O=C1C[C@@](C(=O)NCc2ccccc2)(c2ccc([N+](=O)[O-])cc2)[C@@H](c2ccc(CO)cc2)N1CC12CC3CC(CC(C3)C1)C2
[1]
  composite z-score: 1.37
[2]
  z-score: -2.95
[3]
  composite z-score: 0.31
[4]
  composite z-score: 0.35
[5]
  composite z-score: 0.159
[6]
  composite z-score: -0.101
[7]
  composite z-score: -0.512
[8]
  composite z-score: -0.374
[9]
  composite z-score: 0.538
[10]
  composite z-score: 0.766

## O=C1OCCC=C[C@H]2OC34C=CCN(c5ccc(Cl)cc5)C(=O)[C@H]3N(CCCO)C(=O)[C@@H]4C12 (stereo not given in full)
[1]
  composite z-score: -0.726
[2]
  z-score: -1.04
[3]
  composite z-score: -0.131
[4]
  composite z-score: 0.0745
[5]
  composite z-score: 0.168
[6]
  composite z-score: -0.182
[7]
  composite z-score: -0.186
[8]
  composite z-score: 0
[9]
  composite z-score: -0.421
[10]
  composite z-score: 0.275

## COc1ccc(C#Cc2ccc3c(c2)[C@]2(C(=O)N3)[C@H](c3ccc(O)cc3)N3[C@H](c4ccccc4)[C@H](c4ccccc4)OC(=O)[C@H]3[C@@H]2C(=O)N2CCc3cc(OC)c(OC)cc3C2)cc1
[1]
  composite z-score: 1.36
[2]
  z-score: -1.11
[3]
  composite z-score: 0.406
[4]
  composite z-score: 1.02
[5]
  composite z-score: 0.745
[6]
  composite z-score: -0.0643
[7]
  composite z-score: -0.161
[8]
  composite z-score: -0.0503
[9]
  composite z-score: 0.7
[10]
  composite z-score: 1.67

## COC(=O)[C@@]1(Cc2ccccc2)[C@H]2c3cc(C(=O)N4CCCC4)n(Cc4ccc(O)c(OC)c4)c3C[C@H]2CN1C(=O)c1ccccc1
[1]
  composite z-score: 1.35
[2]
  z-score: -1.7
[3]
  composite z-score: -0.943
[4]
  composite z-score: 0.556
[5]
  composite z-score: 0.0466
[6]
  composite z-score: 0.288
[7]
  composite z-score: 1.14
[8]
  composite z-score: 1.11
[9]
  composite z-score: 0.53
[10]
  composite z-score: -0.142

## COCCOC(=O)N1C(=O)[C@@]2(c3cc(C#CC4(O)CCCCCC4)ccc31)[C@H](c1ccccc1OCCO)N1[C@H](c3ccccc3)[C@H](c3ccccc3)OC(=O)[C@H]1[C@@H]2C(=O)N1CCc2cc(OC)c(OC)cc2C1
[1]
  composite z-score: 1.43
[2]
  z-score: -2.42
[3]
  composite z-score: 0.21
[4]
  composite z-score: 1.26
[5]
  composite z-score: 0.57
[6]
  composite z-score: -0.0704
[7]
  composite z-score: -0.0289
[8]
  composite z-score: 0.268
[9]
  composite z-score: 1.24
[10]
  composite z-score: 1.97

## COCCCNC(=O)[C@@H]1c2ccccc2C(=O)N(Cc2ccccc2OC)[C@H]1c1ccc(CO)cc1
[1]
  composite z-score: 0.889
[2]
  z-score: -1.96
[3]
  composite z-score: -0.0144
[4]
  composite z-score: 0.349
[5]
  composite z-score: 0.392
[6]
  composite z-score: 0.0279
[7]
  composite z-score: -0.0035
[8]
  composite z-score: -0.136
[9]
  composite z-score: 1.62
[10]
  composite z-score: 0.117

## CCOC(=O)C[C@H]1[C@H](OC(=O)c2ccc(-c3ccccc3)cc2)[C@@H](NC(=O)c2ccccc2)c2cc(OCCCO)ccc2N1C(=O)c1ccc2ccccc2n1
[1]
  composite z-score: 1.29
[2]
  z-score: -1.09
[3]
  composite z-score: -0.196
[4]
  composite z-score: 1.2
[5]
  composite z-score: 0.963
[6]
  composite z-score: -0.0643
[7]
  composite z-score: -0.0011
[8]
  composite z-score: 0.176
[9]
  composite z-score: 0.629
[10]
  composite z-score: 0.552

## C=CCC(OC(C)=O)[C@@H]1[C@@H](N(Cc2ccc(-c3ccccc3)cc2)C(=O)Cc2ccc(F)cc2)c2cc(OCCCO)ccc2N1C(=O)c1ccc2ccccc2c1 (stereo not given in full)
[1]
  composite z-score: 0.0163
[2]
  z-score: -0.381
[3]
  composite z-score: -0.0251
[4]
  composite z-score: -0.0052
[5]
  composite z-score: 0.28
[6]
  composite z-score: -0.141
[7]
  composite z-score: -0.221
[8]
  composite z-score: -0.0632
[9]
  composite z-score: 0.402
[10]
  composite z-score: -0.0517

## C#CCNCc1ccccc1
[1]
  composite z-score: 0.297
[2]
  z-score: 0.141
[3]
  composite z-score: 0.689
[4]
  composite z-score: -0.389
[5]
  composite z-score: -0.163
[6]
  composite z-score: -0.213
[7]
  composite z-score: -0.291
[8]
  composite z-score: -0.213
[9]
  composite z-score: 0.195
[10]
  composite z-score: 0.34

## C[N+](C)(C)CCCCCCNC(=O)[C@H]1C[C@H]2C(=O)N[C@@H](Cc3ccccc3)C(=O)N2[C@H]1c1cccc(OCCO)c1
[1]
  composite z-score: 0.658
[2]
  z-score: 0.487
[3]
  composite z-score: 0.642
[4]
  composite z-score: -0.96
[5]
  composite z-score: -1.03
[6]
  composite z-score: -0.184
[7]
  composite z-score: -0.243
[8]
  composite z-score: -0.234
[9]
  composite z-score: 0.944
[10]
  composite z-score: -0.049

## OCCCC1=CC(C2CC2)N(Cc2cccc(OC(F)(F)F)c2)CC1 (stereo not given)
[1]
  composite z-score: -0.928
[2]
  z-score: -1.32
[3]
  composite z-score: -0.119
[4]
  composite z-score: -0.968
[5]
  composite z-score: 0.115
[6]
  composite z-score: -0.178
[7]
  composite z-score: -0.321
[8]
  composite z-score: -0.641
[9]
  composite z-score: 1
[10]
  composite z-score: -0.478

## N#Cc1ccc(C(O)C2C=CC3C(=O)N(c4ccccc4)C(=O)C3N2Nc2ccccc2F)cc1 (stereo not given)
[1]
  composite z-score: 1.29
[2]
  z-score: -0.494
[3]
  composite z-score: 0.262
[4]
  composite z-score: 0.123
[5]
  composite z-score: -0.564
[6]
  composite z-score: 0.0037
[7]
  composite z-score: -0.218
[8]
  composite z-score: -0.376
[9]
  composite z-score: 0.0448
[10]
  composite z-score: 0.175

Reference: PubChem BioAssay
